# Paper PMC7862700, “An all-to-all approach to the identification of sequence-specific readers for epigenetic DNA modifications on cytosine”
# Tests used:
# Experiment in all cases: DAPPL (digital affinity profiling via proximity ligation, sequencing); 10 mM Tris-HCl pH 7.5, 50 mM NaCl, 1 mM DTT, 4% glycerol, room temperature, 30 min; GST-TFs on glutathione beads, 16-mer random dsDNA library, 0.1% formaldehyde crosslink after washing; high values mean tight binding
# FEV = biological target: T1, FEV (Homo sapiens, UniProt Q99581 1-238); settings: protein: recombinant; tags: N-terminal GST; dsDNA, one strand shown
# T1 sequence: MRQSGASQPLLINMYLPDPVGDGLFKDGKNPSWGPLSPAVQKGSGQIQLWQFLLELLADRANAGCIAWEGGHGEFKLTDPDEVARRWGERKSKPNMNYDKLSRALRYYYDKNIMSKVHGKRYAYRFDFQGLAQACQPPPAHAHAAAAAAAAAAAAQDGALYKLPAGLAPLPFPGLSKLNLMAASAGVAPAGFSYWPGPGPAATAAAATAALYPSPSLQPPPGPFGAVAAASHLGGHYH
# Procedure, shortened: (§1)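 Human transcription factors fused to GST were expressed in yeast, captured on glutathione beads, given DNA barcodes and pooled with a GST-only negative control. Pools were incubated with 200 nmole of a 16-mer random double-stranded DNA library in Tris/NaCl/DTT/glycerol buffer at room temperature for 30 min. They were then washed, crosslinked with 0.1% formaldehyde, proximity-ligated (BsaI/T4 ligase, 1 h, 37 °C), PCR-amplified and sequenced on an Illumina NextSeq500. Binding signal is each 6-mer's read frequency for a factor divided by its frequency for the GST control.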
# ETV5 = ETV5 (Homo sapiens, UniProt P41161 1-510); settings: protein: recombinant; tags: N-terminal GST; dsDNA, one strand shown
# Procedure, shortened: as §1
# HSF1 = HSF1 (Homo sapiens, UniProt Q00613 1-529); settings: protein: recombinant; tags: N-terminal GST; chain copies: 3; dsDNA, one strand shown
# Procedure, shortened: as §1
# SPIC = biological target: T2, SPIC (Homo sapiens, UniProt Q8N5J4 1-248); settings: protein: recombinant; tags: N-terminal GST; dsDNA, one strand shown
# T2 sequence: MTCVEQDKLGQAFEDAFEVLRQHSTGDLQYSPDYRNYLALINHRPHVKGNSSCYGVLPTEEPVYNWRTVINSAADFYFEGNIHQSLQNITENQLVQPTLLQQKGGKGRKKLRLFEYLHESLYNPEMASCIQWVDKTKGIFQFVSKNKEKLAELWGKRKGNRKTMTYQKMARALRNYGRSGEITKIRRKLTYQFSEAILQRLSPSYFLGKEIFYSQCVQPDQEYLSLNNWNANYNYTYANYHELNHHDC
# Procedure, shortened: as §1
# ELF4 = ELF4 (Homo sapiens, UniProt Q99607 1-663); settings: protein: recombinant; tags: N-terminal GST; dsDNA, one strand shown
# Procedure, shortened: as §1
# ELK4 = biological target: T3, ELK4 (Homo sapiens, UniProt P28324-2 1-405); settings: protein: recombinant; tags: N-terminal GST; dsDNA, one strand shown
# T3 sequence: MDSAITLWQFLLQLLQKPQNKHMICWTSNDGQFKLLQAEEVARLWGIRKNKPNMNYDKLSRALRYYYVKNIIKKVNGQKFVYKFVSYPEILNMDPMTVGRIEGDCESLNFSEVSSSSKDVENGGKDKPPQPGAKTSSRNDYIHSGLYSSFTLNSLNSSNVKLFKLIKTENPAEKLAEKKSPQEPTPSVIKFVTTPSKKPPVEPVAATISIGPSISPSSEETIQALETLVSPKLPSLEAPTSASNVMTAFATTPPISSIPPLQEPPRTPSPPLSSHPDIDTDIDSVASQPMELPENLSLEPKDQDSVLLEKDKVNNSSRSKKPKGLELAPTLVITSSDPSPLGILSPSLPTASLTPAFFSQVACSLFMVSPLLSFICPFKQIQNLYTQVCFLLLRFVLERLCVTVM
# Procedure, shortened: as §1
# ETV2 = biological target: T4, ETV2 (Homo sapiens, UniProt O00321 1-342); settings: protein: recombinant; tags: N-terminal GST; dsDNA, one strand shown
# T4 sequence: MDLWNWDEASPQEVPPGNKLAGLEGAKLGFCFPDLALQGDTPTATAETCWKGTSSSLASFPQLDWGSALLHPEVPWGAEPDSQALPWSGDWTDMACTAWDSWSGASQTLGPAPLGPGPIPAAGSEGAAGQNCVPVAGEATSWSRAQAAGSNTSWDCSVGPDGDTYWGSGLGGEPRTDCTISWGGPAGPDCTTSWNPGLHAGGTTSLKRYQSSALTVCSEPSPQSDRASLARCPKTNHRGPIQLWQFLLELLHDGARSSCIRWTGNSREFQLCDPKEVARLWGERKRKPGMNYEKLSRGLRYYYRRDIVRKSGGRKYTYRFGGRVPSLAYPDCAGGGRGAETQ
# Procedure, shortened: as §1
# ELF3 = biological target: T5, ELF3 (Homo sapiens, UniProt P78545 1-371); settings: protein: recombinant; tags: N-terminal GST; dsDNA, one strand shown
# T5 sequence: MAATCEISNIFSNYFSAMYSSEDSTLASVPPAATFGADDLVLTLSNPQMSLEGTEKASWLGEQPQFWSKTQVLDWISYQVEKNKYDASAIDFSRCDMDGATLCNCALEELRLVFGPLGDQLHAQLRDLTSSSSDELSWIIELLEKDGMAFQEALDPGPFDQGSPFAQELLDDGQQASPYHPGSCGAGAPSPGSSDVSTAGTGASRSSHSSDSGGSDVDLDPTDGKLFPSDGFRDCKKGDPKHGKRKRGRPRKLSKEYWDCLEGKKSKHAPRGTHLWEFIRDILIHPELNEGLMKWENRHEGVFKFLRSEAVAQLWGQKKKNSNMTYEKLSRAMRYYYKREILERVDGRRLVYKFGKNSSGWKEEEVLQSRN
# Procedure, shortened: as §1
# CRX = CRX (Homo sapiens, UniProt O43186 1-299); settings: protein: recombinant; tags: N-terminal GST; dsDNA, one strand shown
# Procedure, shortened: as §1
# ETV1 = ETV1 (Homo sapiens, UniProt P50549 1-477); settings: protein: recombinant; tags: N-terminal GST; dsDNA, one strand shown
# Procedure, shortened: as §1
# ERF = biological target: T6, ERF (Homo sapiens, UniProt P50548 1-548); settings: protein: recombinant; tags: N-terminal GST; dsDNA, one strand shown
# T6 sequence: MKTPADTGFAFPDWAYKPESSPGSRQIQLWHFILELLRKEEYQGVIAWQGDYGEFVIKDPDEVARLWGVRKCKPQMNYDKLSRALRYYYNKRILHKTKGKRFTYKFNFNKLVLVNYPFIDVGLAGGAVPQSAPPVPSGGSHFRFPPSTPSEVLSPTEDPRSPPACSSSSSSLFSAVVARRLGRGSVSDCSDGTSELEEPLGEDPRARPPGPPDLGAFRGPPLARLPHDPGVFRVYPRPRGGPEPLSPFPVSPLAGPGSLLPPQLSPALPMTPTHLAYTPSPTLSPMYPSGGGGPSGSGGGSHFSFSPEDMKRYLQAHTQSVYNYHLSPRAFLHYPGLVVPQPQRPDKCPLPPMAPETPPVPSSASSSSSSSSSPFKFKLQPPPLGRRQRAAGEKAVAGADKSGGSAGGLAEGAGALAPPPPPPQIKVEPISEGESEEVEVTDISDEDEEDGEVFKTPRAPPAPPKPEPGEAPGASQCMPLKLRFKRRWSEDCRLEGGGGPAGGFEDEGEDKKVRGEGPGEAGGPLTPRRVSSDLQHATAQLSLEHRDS
# Procedure, shortened: as §1
# ETV3L = biological target: T7, ETV3L (Homo sapiens, UniProt Q6ZN32 1-361); settings: protein: recombinant; tags: N-terminal GST; dsDNA, one strand shown
# T7 sequence: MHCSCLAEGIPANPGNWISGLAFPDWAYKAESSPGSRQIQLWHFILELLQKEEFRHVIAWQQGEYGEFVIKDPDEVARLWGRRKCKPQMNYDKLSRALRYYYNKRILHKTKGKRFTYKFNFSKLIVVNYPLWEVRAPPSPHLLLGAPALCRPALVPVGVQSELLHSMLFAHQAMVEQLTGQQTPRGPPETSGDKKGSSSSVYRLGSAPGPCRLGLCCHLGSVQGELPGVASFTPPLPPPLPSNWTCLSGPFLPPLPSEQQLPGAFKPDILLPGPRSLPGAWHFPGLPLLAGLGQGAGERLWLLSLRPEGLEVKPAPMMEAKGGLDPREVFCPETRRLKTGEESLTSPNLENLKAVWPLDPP
# Procedure, shortened: as §1
# ETS2 = biological target: T8, ETS2 (Homo sapiens, UniProt P15036 1-469); settings: protein: recombinant; tags: N-terminal GST; dsDNA, one strand shown
# T8 sequence: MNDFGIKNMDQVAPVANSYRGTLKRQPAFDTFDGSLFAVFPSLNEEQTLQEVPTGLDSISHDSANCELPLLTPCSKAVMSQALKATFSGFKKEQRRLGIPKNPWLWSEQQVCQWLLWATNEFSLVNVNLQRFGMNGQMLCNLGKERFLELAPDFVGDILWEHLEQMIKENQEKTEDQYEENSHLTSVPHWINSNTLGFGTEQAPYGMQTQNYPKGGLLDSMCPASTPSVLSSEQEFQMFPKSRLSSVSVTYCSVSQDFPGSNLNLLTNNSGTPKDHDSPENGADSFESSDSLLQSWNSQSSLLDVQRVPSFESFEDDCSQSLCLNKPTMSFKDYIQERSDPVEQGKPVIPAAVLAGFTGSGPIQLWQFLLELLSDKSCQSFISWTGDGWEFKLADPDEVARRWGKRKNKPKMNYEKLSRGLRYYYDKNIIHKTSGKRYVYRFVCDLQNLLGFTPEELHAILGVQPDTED
# Procedure, shortened: as §1
# SPDEF = biological target: T9, SPDEF (Homo sapiens, UniProt O95238 1-335); settings: protein: recombinant; tags: N-terminal GST; dsDNA, one strand shown
# T9 sequence: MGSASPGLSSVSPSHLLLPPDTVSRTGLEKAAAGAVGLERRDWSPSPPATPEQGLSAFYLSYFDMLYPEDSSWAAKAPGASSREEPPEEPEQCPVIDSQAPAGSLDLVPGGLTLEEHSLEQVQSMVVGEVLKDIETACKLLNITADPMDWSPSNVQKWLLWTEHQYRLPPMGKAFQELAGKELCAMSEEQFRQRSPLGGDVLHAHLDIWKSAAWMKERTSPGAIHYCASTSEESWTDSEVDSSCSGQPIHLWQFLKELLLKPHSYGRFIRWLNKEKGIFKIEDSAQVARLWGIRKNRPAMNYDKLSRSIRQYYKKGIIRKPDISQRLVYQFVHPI
# Procedure, shortened: as §1
# ETV7 = biological target: T10, ETV7 (Homo sapiens, UniProt Q9Y603 1-341); settings: protein: recombinant; tags: N-terminal GST; dsDNA, one strand shown
# T10 sequence: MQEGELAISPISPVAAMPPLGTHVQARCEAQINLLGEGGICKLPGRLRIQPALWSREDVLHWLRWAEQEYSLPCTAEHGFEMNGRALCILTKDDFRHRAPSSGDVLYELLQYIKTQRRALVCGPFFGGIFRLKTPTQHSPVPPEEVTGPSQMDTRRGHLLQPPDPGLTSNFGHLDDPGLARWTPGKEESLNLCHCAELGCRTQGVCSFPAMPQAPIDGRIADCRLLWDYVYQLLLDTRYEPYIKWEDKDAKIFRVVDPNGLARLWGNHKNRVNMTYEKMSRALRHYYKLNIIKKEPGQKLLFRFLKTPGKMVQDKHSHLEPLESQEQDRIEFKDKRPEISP
# Procedure, shortened: as §1
# ELF5 = biological target: T11, ELF5 (Homo sapiens, UniProt Q9UKW6-2 1-255); settings: protein: recombinant; tags: N-terminal GST; dsDNA, one strand shown
# T11 sequence: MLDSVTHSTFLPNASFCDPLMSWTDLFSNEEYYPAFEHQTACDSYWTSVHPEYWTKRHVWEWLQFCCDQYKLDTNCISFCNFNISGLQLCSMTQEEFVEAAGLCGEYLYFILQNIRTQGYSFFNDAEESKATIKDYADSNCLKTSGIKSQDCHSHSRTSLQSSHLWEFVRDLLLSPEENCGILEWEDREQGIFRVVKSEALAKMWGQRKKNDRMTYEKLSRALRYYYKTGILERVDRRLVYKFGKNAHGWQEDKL
# Procedure, shortened: as §1
# ETV3 = biological target: T12, ETV3 (Homo sapiens, UniProt P41162-2 1-143); settings: protein: recombinant; tags: N-terminal GST; dsDNA, one strand shown
# T12 sequence: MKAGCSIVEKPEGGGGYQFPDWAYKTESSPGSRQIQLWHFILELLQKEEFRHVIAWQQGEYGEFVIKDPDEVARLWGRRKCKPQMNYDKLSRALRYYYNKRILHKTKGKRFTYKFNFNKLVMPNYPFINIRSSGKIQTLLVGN
# Procedure, shortened: as §1
# ETV6 = ETV6 (Homo sapiens, UniProt P41212 1-452); settings: protein: recombinant; tags: N-terminal GST; dsDNA, one strand shown
# Procedure, shortened: as §1
# HSF1, sequence (Q00613 whole entry): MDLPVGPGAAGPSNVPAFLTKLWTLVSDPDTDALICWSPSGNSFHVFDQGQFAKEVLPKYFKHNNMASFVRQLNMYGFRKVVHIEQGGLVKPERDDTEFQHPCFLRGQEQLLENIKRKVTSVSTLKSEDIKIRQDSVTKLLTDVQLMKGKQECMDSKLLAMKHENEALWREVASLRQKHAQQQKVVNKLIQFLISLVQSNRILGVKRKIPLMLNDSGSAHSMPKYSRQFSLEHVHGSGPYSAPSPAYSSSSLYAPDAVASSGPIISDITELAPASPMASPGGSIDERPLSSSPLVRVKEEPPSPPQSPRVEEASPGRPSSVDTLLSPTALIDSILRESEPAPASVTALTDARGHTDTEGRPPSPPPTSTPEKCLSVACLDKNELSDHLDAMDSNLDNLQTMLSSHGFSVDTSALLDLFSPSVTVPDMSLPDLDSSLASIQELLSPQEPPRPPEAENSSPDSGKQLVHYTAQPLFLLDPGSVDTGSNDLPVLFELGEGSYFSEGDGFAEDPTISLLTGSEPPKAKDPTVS
# ETV6, sequence (P41212 whole entry): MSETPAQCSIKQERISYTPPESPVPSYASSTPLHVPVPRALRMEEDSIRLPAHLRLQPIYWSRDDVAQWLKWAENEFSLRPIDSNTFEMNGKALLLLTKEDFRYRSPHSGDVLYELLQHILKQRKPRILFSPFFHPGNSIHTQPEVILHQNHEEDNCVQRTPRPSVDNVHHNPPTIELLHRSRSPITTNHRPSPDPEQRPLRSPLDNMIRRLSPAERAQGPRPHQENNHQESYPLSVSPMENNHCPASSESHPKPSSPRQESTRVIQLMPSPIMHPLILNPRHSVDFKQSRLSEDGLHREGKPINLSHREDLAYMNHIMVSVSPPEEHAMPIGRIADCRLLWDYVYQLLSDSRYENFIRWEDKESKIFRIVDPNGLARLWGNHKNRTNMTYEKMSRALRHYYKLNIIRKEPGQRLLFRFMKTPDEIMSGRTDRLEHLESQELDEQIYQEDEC
# CRX, sequence (O43186 whole entry): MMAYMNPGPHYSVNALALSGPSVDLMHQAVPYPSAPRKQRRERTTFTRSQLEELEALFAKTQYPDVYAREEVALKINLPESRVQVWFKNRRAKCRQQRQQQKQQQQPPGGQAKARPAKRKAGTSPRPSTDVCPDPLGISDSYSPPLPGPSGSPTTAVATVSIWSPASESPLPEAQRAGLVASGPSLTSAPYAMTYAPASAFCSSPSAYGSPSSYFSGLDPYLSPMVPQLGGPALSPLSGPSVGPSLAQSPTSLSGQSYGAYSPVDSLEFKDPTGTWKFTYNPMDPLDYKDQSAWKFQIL
# ETV1, sequence (P50549 whole entry): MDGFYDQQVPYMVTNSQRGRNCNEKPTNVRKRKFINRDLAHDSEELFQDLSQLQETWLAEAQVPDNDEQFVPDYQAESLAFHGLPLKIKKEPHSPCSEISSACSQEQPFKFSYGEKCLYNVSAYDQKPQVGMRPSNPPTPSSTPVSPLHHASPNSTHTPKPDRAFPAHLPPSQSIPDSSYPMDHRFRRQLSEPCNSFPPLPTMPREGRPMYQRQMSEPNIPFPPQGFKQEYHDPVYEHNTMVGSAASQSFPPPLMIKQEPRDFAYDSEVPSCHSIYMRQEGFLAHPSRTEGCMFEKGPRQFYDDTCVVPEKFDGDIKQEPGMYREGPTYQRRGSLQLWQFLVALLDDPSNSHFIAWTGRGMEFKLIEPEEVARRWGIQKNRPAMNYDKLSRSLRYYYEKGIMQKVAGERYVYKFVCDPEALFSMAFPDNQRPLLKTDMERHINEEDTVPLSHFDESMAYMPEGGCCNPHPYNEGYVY
# ELF4, sequence (Q99607 whole entry): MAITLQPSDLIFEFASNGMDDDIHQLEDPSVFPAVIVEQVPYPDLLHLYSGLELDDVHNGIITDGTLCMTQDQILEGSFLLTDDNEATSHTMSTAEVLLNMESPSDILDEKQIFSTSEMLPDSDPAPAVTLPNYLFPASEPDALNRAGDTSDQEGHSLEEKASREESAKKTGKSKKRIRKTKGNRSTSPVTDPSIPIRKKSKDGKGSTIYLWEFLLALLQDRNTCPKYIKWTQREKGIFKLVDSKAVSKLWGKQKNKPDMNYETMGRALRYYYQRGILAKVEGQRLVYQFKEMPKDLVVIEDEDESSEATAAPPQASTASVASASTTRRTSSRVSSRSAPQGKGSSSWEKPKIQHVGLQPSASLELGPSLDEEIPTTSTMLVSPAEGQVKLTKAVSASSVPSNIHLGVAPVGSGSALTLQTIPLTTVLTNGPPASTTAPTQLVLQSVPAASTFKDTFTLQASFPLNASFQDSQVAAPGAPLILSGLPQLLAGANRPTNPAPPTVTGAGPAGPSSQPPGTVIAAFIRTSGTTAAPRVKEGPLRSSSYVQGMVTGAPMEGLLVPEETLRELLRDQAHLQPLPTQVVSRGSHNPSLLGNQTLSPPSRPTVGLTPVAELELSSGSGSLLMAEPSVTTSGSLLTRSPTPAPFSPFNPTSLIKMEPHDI
# ETV5, sequence (P41161 whole entry): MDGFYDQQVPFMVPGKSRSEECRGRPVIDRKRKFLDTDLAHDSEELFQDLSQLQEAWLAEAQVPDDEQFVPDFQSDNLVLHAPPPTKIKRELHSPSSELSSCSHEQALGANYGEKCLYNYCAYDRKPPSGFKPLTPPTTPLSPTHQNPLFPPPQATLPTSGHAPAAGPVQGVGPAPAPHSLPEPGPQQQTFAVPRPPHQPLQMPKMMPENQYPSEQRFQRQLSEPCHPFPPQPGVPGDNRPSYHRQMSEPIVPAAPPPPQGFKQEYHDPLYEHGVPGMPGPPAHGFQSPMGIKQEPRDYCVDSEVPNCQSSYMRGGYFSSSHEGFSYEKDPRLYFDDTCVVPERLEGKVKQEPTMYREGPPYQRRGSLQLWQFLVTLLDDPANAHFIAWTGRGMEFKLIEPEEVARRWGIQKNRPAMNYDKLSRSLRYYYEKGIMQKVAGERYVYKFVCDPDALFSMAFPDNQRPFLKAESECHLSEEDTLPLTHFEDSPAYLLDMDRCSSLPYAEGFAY
sequence,measurement,setting,value
TCGACT,binding signal,FEV,"1.42 fold enrichment (6-mer frequency, TF over GST control)"
same,binding signal,ETV5,"1.35 fold enrichment (6-mer frequency, TF over GST control)"
same,binding signal,HSF1,"1.57 fold enrichment (6-mer frequency, TF over GST control)"
same,binding signal,SPIC,"1.41 fold enrichment (6-mer frequency, TF over GST control)"
same,binding signal,ELF4,"1.51 fold enrichment (6-mer frequency, TF over GST control)"
same,binding signal,ELK4,"1.52 fold enrichment (6-mer frequency, TF over GST control)"
same,binding signal,ETV2,"1.33 fold enrichment (6-mer frequency, TF over GST control)"
same,binding signal,ELF3,"1.49 fold enrichment (6-mer frequency, TF over GST control)"
same,binding signal,CRX,"1.36 fold enrichment (6-mer frequency, TF over GST control)"
same,binding signal,ETV1,"1.38 fold enrichment (6-mer frequency, TF over GST control)"
same,binding signal,ERF,"1.34 fold enrichment (6-mer frequency, TF over GST control)"
same,binding signal,ETV3L,"1.27 fold enrichment (6-mer frequency, TF over GST control)"
same,binding signal,ETS2,"1.37 fold enrichment (6-mer frequency, TF over GST control)"
same,binding signal,SPDEF,"1.29 fold enrichment (6-mer frequency, TF over GST control)"
same,binding signal,ETV7,"1.32 fold enrichment (6-mer frequency, TF over GST control)"
same,binding signal,ELF5,"1.28 fold enrichment (6-mer frequency, TF over GST control)"
same,binding signal,ETV3,"1.4 fold enrichment (6-mer frequency, TF over GST control)"
same,binding signal,ETV6,"1.35 fold enrichment (6-mer frequency, TF over GST control)"
